Source: PubChem BioAssay
Shown are actives, neighbours in structure and some others; about 3.9% of the full set was active somewhere.
BoNT-F LC inh – BoNT/F light chain protease inhibitors, primary screen, biochemical, flow cytometry, MLPCN library; hit rate 0.22% among 360,000; inhibition, % at 10 µM; Multiplex microsphere protease cleavage assay; Botulinum neurotoxin type F light chain protease (Clostridium botulinum); in the data active means inhibition above about 35%, passing the limit was not always enough; inconclusive means no clear call, values can overlap the other calls; further: plate controls were buffer without enzyme for full effect and enzyme alone for no effect
Anthrax LF inh2 – Bacillus anthracis LF protease inhibitors, primary screen, biochemical, multiplex microsphere, MLPCN library; Lethal factor (Bacillus anthracis), P15917; multiplex microsphere protease cleavage assay; inhibition, % at 10 µM; hit rate 0.12% among 360,000; AID 588501, 2011; further: plate controls were buffer without enzyme for full effect and enzyme alone for no effect
Target sequence (P15917 whole entry, looked up): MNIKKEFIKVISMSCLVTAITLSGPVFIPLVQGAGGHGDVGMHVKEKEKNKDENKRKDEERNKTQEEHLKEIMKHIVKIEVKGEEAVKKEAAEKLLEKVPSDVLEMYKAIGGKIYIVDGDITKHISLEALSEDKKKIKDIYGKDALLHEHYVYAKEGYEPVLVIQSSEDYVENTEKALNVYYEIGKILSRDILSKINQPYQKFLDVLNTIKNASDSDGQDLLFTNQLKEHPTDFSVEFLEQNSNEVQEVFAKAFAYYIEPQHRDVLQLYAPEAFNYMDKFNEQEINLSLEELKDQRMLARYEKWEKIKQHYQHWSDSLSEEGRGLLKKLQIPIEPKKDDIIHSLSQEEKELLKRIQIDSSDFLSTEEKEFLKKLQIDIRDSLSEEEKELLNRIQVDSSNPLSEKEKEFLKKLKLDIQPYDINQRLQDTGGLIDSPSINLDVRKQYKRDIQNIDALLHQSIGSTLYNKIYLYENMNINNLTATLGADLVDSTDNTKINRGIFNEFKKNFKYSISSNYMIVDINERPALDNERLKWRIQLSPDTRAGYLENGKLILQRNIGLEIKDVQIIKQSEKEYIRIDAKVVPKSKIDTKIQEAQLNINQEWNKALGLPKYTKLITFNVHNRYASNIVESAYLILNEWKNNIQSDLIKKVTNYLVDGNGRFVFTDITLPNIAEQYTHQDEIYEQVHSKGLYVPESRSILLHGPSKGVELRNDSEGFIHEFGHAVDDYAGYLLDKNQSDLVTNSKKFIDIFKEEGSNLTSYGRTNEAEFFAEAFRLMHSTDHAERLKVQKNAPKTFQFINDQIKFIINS
CCHFV vOTU inh – CCHFV vOTU protease inhibitors, primary screen, biochemical, Pep-AMC substrate, fluorescence; Crimean-Congo hemorrhagic fever virus L polyprotein viral ovarian tumor (vOTU) protease …; inhibition, % at 11.5 µM; hit rate 0.55% among 370,000; in the data active means inhibition above about 30%; further: 0% = vehicle wells with enzyme and 100% = no enzyme wells
3CLpro inhibitor – SARS-CoV 3CLpro protease inhibitors, primary screen, biochemical, quenched FRET; Replicase polyprotein 1ab (Severe acute respiratory syndrome coronavirus), P0C6X7; recombinant SARS-CoV 3CLpro, quenched FRET peptide cleavage; inhibition, % at 6 µM; hit rate 0.14% among 290,000; AID 1706, 2009; in the data active means inhibition above about 12%
BoNT-A LC inh2 – BoNT/A light chain protease inhibitors, primary screen, biochemical, flow cytometry, MLPCN library. Botulinum neurotoxin type A light chain protease (Clostridium botulinum A str. ATCC 3502). multiplex microsphere protease substrate cleavage. inhibition, % at 10 µM. hit rate 0.17% among 360,000; further: plate controls were buffer without enzyme for full effect and enzyme alone for no effect
Autofluor counter – compound fluorescence in toxin protease inhibitor counterscreen. compound autofluorescence counterscreen, microsphere flow cytometry; stronger effect = higher value. fluorescence intensity (no concentration beside the values). hit rate 3.1% among 360,000. AID 624483; in the data active means fluorescence intensity above about 16000; inconclusive means no clear call, values can overlap the other calls
* marks the source's active call; other numbers are inactive results; ? = inconclusive; · = no result given. Unless noted, no stated cut-off is given here; in the data, active means inhibition above about 30%; inconclusive means no clear call, values can overlap the other calls; inactive means below that.

SMILES | BoNT-F LC inh | Anthrax LF inh2 | CCHFV vOTU inh | 3CLpro inhibitor | BoNT-A LC inh2 | Autofluor counter
CCOC(=O)/C(=C/c1c[nH]c2ccccc12)NC(C)=O | 4 | -2 | 1 | -3 | 2 | 19612*
O=C1CCC2c3ccc4ccccc4c3CCN12 (stereo not given) | -4 | 3 | 4 | -5 | -2 | 20473*
NC1=NC(=O)/C(=C/c2cccs2)S1 | -2 | -1 | 10 | 4 | -1 | 23925*
CCOC(=O)[C@]12CCCCC/C=C\1N(CCc1ccc(Cl)cc1)C(=O)[C@H]2CC(=O)NCC12CC3CC(CC(C3)C1)C2 | · | · | 22 | · | · | ·
CC(=O)Nc1ccc(S(=O)(=O)Oc2ccc(N3C(=O)C4CCCCC4C3=O)cc2)cc1 (stereo not given) | -1 | -6 | 0 | -3 | ? | 19304*
Cc1cccc(NC(=O)COc2ccc(-c3nn(C)c(=O)c4ccccc34)cc2)c1 | -10 | -3 | 0 | 3 | 0 | 4094
CCOCCCNS(=O)(=O)c1ccccc1 | 6 | -5 | 1 | 0 | 5 | 20142*
COc1ccccc1N1CCN(C(=O)c2cc(-c3ccc(C)cc3)on2)CC1 | 7 | 6 | 4 | 3 | 0 | 6118
Clc1ccc(CN2CCN(c3ncnc4scc(-c5cccs5)c34)CC2)cc1 | -10 | 15 | 0 | -3 | -2 | ?
Cc1ccc(-n2c(SCC(=O)Nc3ccc4c(c3)OCCO4)nnc2-c2cnccn2)cc1 | · | · | -3 | · | · | ·
COc1cc(NC(=O)CSc2ncccc2C(=O)OC(C)C)cc(OC)c1 | -3 | 0 | 0 | 3 | -2 | 23173*
Cc1nn(CCC(=O)NNC(=S)Nc2ccc(F)cc2)c(C)c1[N+](=O)[O-] | 2 | -2 | -3 | -3 | 1 | 22117*
COc1ccc(C(=O)NCCNC(=O)c2cnccn2)cc1 | -12 | -1 | 18 | 1 | -1 | 3676
CCOc1ccc(C(c2c(O)nc(SC)n(C)c2=O)c2c(O)nc(SC)n(C)c2=O)cc1 | 4 | 0 | -1 | 1 | 1 | 22263*
O=C(CSc1nnc(-c2cccnc2)n1-c1ccccc1)Nc1ccc(OCc2ccccc2)cc1 | · | · | 10 | · | · | ·
COCCNC(=O)c1cc2cc(Br)cc(Br)c2oc1=O | -2 | -4 | -6 | -1 | 0 | 4462
CCn1cc(C(=O)N2CCN(c3ccc(C(C)=O)cc3)CC2)c2cc(OC)c(OC)cc2c1=O | -2 | -1 | 5 | 1 | 0 | 3280
Cc1ccc(N(CCC(=O)N2CCOCC2)S(=O)(=O)c2ccccc2)cc1 | -8 | -4 | -3 | · | 1 | 5821
CC(C)CCNC(=O)C(=O)NCC1OCCCN1S(=O)(=O)c1cccs1 (stereo not given) | 5 | -3 | 0 | -1 | 2 | 5671
CCOC(=O)c1cnn(-c2nc(-c3cccc(F)c3)cs2)c1C(F)(F)F | -2 | -3 | -3 | -3 | 2 | 19380*
C[C@H](O)[C@@H]1C(=O)N2CCc3ccc(N4CCOCC4)cc3[C@@H]2C[C@@H]1N(C)C(=O)Nc1ccccc1 | -7 | 2 | 0 | · | 0 | 3850
CC(C)OC(=O)c1ccc(N2CCN(c3ccccc3F)CC2)nc1 | 17 | -3 | 4 | 6 | 2 | 3968
C/C(=N\N1C(=O)CSC1=S)c1ccc(Br)cc1 | -6 | -5 | 9 | -4 | 2 | 5322
Cc1ccc(C)c(OCCCN2CCCC2)c1 | 0 | 0 | -5 | -4 | -1 | 21161*
COc1cccc2cc(NC(=O)C3CCCCC3)c(=O)oc12 | 5 | 0 | -9 | -2 | ? | 21365*
SMILES | BoNT-F LC inh | Anthrax LF inh2 | CCHFV vOTU inh | 3CLpro inhibitor | BoNT-A LC inh2 | Autofluor counter
COc1nc(OCC#N)nc(N2CCCCC2)n1 | 2 | -4 | 5 | 3 | -1 | 4275
COc1ccc(-c2csc(N(CCCN(C)C)C(=O)c3cccs3)n2)cc1 | -6 | 0 | 3 | 5 | ? | 21006*
CCC(=NCCN1CCOCC1)c1c(O)n(-c2ccccc2C)c(=O)[nH]c1=O | 4 | 0 | -5 | 4 | 0 | 3619
O=C(CSc1ncn(-c2ccccc2)n1)Nc1nc2ccccc2s1 | 2 | -2 | -4 | -1 | 2 | 22783*
CCOc1ccc(NC(=S)Nc2cc(-c3ccccc3)[nH]n2)cc1 | -1 | -4 | 11 | 4 | 1 | 19137*
CC1=Nc2ccccc2N=C(NC(=O)c2ccccc2)C1c1ccccc1 (stereo not given) | -7 | 8 | -3 | 4 | -1 | 4324
Cc1ccc(CNC(=O)c2cc(=O)c3ccccc3o2)cc1 | -3 | -10 | -4 | 2 | 0 | 3818
CCOC(=O)c1cnc2ncnn2c1N | -4 | -2 | 6 | 2 | -1 | 5671
CCCOc1ccc(Cn2cnc3ccccc32)cc1 | -2 | 0 | 2 | -3 | 1 | 16239*
Cn1c(C(=O)NCCN2CCOCC2)cc2sccc21 | 4 | 0 | -14 | -3 | 1 | 7678
O=C1NC2(CCc3ccccc32)C(=O)N1CCOc1ccc(Cl)cc1 (stereo not given) | 1 | -3 | -9 | -2 | 0 | 4214
CCC(Oc1cc(Cl)ccc1Cl)C(=O)NN1C(=O)C2C3CCC(C3=C(C)C)C2C1=O (stereo not given) | 35* | 0 | 5 | 4 | 1 | 4726
Cc1noc(C)c1NC(=O)NC(c1ccccc1)c1ccccc1 | ? | -24 | -2 | 3 | -5 | 3321
CN(C)c1ccc(P(=O)(OCc2ccccc2)C(O)c2cccnc2)cc1 (stereo not given) | 1 | 0 | -8 | 0 | 0 | 20409*
COc1ccc(NC(=O)c2ccc3nc(-c4ccccc4)c(-c4ccccc4)nc3c2)c(OC)c1 | -2 | 2 | 7 | -2 | 0 | 2048
COC(=O)n1c(=O)oc2cc(S(=O)(=O)N3CCOCC3)ccc21 | 12 | -8 | 2 | 0 | 4 | 20705*
CCOc1ccc(S(=O)(=O)NCCC2=CCCCC2)c2ccccc12 | -4 | -2 | 6 | 0 | ? | 24639*
C/C(=N\OC(=O)c1ccc(F)cc1)c1nccs1 | -2 | -4 | -2 | 9 | 0 | 23617*
Clc1ccc(C[n+]2csc3ccccc32)cc1 | -6 | -2 | -14 | 1 | 0 | 2210
COc1ccc(C=Nn2c(-c3n[nH]c4c3CCC4)n[nH]c2=S)cc1OCc1ccccc1 | · | · | 7 | · | · | ·
Cc1nnc2n(c1=O)C(CS(=O)(=O)c1ccccc1)CS2 (stereo not given) | 0 | -6 | -1 | -3 | ? | 21322*
CN1CCN(CCCNC(=O)CCN2C(=O)COc3ccccc32)CC1 | 6 | 3 | 5 | 0 | 2 | 5441
CCCC(=O)NC1=C(C#N)C2(CCCC2)Cc2ccccc21 | -9 | -2 | -5 | 0 | ? | 17626*
